Compound activity deposited in PubChem BioAssay by The Scripps Research Institute Molecular Screening Center.
Shown are actives, neighbours in structure and some others; about 0.84% of the full set was active somewhere.
SRC3 TRFRET art = counter-screen for PPARgamma SRC-3 recruitment agonists: TR-FRET artefact; PPARgamma/SRC-3 format; stronger effect = higher value; TR-FRET ratio at 8 µM; 99,000 tested, 0.39% active
SRC1 TRFRET art = counter-screen for PPARgamma SRC-1 recruitment agonists: TR-FRET artefact | TR-FRET detection artefact counter-screen, emission ratio; stronger effect = higher value | TR-FRET ratio at 8 µM | 99,000 tested, 0.34% active | AID 1051; in the data active = TR-FRET ratio above about 2300
PPARg SRC-2 ag = promotes SRC-2 coactivator recruitment by human PPARgamma; PPARgamma LBD-SRC-2 recruitment, biochemical; activation, % at 8 µM; 200,000 tested, 0.34% active; AID 1032; in the data active = activation above about 22%
Target sequence (P37231 whole entry, looked up, the tested form may be a part): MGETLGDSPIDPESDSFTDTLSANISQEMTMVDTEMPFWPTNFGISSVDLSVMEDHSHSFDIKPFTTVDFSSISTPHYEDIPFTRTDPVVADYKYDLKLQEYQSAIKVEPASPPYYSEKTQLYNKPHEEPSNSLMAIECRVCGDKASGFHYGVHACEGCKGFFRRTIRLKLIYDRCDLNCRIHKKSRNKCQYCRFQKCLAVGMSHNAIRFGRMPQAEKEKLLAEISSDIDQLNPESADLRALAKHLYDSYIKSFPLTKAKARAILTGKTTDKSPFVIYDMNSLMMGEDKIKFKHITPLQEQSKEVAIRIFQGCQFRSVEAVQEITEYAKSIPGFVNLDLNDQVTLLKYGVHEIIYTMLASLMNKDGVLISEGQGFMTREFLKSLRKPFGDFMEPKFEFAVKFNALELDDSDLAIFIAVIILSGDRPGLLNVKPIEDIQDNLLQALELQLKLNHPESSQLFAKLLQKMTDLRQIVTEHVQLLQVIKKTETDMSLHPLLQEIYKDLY
PPARg SRC3 recr = promotes SRC-3 coactivator recruitment by human PPARgamma; 200,000 tested, 0.26% active; biochemical PPARgamma/SRC-3 coactivator recruitment assay; P37231; AID 731; activation, % at 8 µM; in the data active = activation above about 23%
PPARg SRC1 recr = PPARgamma-driven SRC-1 recruitment agonism. PPARgamma-SRC-1 coactivator recruitment biochemical assay. P37231. 200,000 tested, 0.41% active. activation, % at 8 µM; in the data active = activation above about 19%
TR-FRET SRC-2 ct = TR-FRET artefact, counter-screen to PPARgamma/SRC-2 agonist assay. AID 1049. 200,000 tested, 0.4% active. stronger effect = higher value. TR-FRET ratio at 8 µM
Hits are given with their value; n = inactive; x = no result shown; + = active, no number. Cut-off read from the data, not from the text of the source, unless noted: active = TR-FRET ratio above about 2000; inactive = the rest.

SMILES	SRC3 TRFRET art	SRC1 TRFRET art	PPARg SRC-2 ag	PPARg SRC3 recr	PPARg SRC1 recr	TR-FRET SRC-2 ct
CCOC(=O)c1c(C)n(-c2ccc(C)cc2)c2ccc(OCC(O)CN3CCN(C)CC3)cc12 (stereo unspecified)	n	n	n	n	n	n
O=C(c1ccc(Br)cc1)c1sc(N2CCOCC2)nc1-c1ccccc1	2783	n	n	n	n	n
CCCOc1ccc(CNCCCOCC)cc1OC	n	n	n	n	n	n
COc1ccccc1C(=O)NC1CCN(C(=S)NCCc2ccccc2)CC1	n	n	n	n	n	n
O=C(CSc1ccc(-c2ccccc2)nn1)c1cccs1	n	n	n	n	n	n
Cn1c(=O)cc(SCC(=O)NCC2COc3ccccc3O2)c2ccccc21 (stereo unspecified)	x	x	n	n	n	n
CCN(CC)S(=O)(=O)c1cc(C(=O)NCCN2CCOCC2)ccc1Cl	n	n	n	n	n	n
CC(C)(C)c1ccc(C(=O)NCC(=O)OCC(=O)c2ccc3c(c2)-c2ccccc2C3)cc1	n	2576	n	n	n	2064
N#CC(=C1N=c2ccccc2=N1)c1c(O)[nH]c2ccccc12	x	x	n	n	n	n
N#Cc1cc(C(=O)c2ccccc2OCC(=O)Nc2ccccc2Cl)cn(C2CCCCC2)c1=O	2092	n	n	n	n	n
Cc1c(C(=O)Nc2c(F)cccc2F)sc2ncnc(N3CCN(c4ccccc4)CC3)c12	2183	n	n	n	n	n
COc1ccccc1NC(=O)c1ccc(NC(=O)CSc2n[nH]c(N)n2)cc1	n	n	n	n	n	n
COc1ccc(C2CC(c3ccc4ccccc4c3)=NN2C(=O)CSc2ncccn2)cc1 (stereo unspecified)	2117	n	n	n	n	n
COc1ccccc1NC(=O)CSc1nc2nc(C)cc(C)c2c(=O)[nH]1	x	x	22	n	n	n
COC(=O)Cn1c(=NC(=O)c2nc3ccccc3s2)sc2cc(S(C)(=O)=O)ccc21	n	n	n	n	n	n
C#CCSc1nnc(-c2ccccc2)c(=O)[nH]1	x	x	22.5	n	n	n
COc1ccccc1C(=O)Nc1ccccn1	x	x	23.9	n	n	n
CNC(=O)COC(=O)c1cc(-c2ccccc2)nn1-c1ccccc1	n	n	n	n	n	n
CC(OC(=O)c1cc2sccc2n1C)C(=O)NCc1cccs1 (stereo unspecified)	x	x	n	n	24	n
COc1ccccc1N(C1=NCCCS1)S(=O)(=O)c1ccc(C(C)(C)C)cc1	n	n	n	n	n	n
COc1ccc(C)cc1-n1nnnc1SCC(=O)c1ccc2c(c1)OCCO2	x	x	n	n	n	3766
COC(=O)c1ccc2nc(NC(=O)C(C)(C)C)sc2c1	n	n	n	n	n	n
COc1ccc2c(-c3ccccc3)cc(SCC(=O)NC(N)=O)nc2c1	4477	n	n	33	n	n
Cc1nc(N2CCCCC2)c2c(-c3cccs3)csc2n1	n	n	n	n	n	n
Cc1ccc(OCC(=O)NS(=O)(=O)c2ccccc2)cc1	n	n	n	n	n	n
SMILES	SRC3 TRFRET art	SRC1 TRFRET art	PPARg SRC-2 ag	PPARg SRC3 recr	PPARg SRC1 recr	TR-FRET SRC-2 ct
CC(=O)Nc1cccc(NC(=O)c2ccc(C)c([N+](=O)[O-])c2)c1	n	2324	n	n	n	n
CC(=O)Nc1ccc(-c2nnc(SCC(=O)c3ccc4c(c3)Cc3ccccc3-4)n2C)cc1	x	x	n	n	n	2129
O=C(Nc1ccc2ccccc2c1)c1cn(-c2ccccc2)nc1-c1cccs1	x	x	n	n	n	2107
O=C(NCCC1=CCCCC1)c1cc(-c2ccncc2)nc2ccccc12	n	n	n	n	n	n
COc1ccc(OC)c2c1sc(=NC(=O)C(C)(C)C)n2C	x	x	121	32	n	4080
CCOC(=O)Cn1c(=NC(=O)c2sc3ccccc3c2Cl)sc2cc(S(N)(=O)=O)ccc21	5980	n	n	+	n	n
CCOC(=O)C1=C(C)Nc2ccccc2N=C1NC(=O)C(c1ccccc1)c1ccccc1	2077	n	n	n	n	n
Cc1[nH]c2ccccc2c1/C=N/Nc1nncn1N	n	n	n	n	n	n
Cc1cccc(NC(=O)c2cc(-c3ccc(C)s3)nc3ccccc23)n1	2191	n	n	n	n	2007
OC1(c2ccc(Br)cc2)CN(c2ccccc2)C2=[N+]1CCS2 (stereo unspecified)	2102	n	n	n	n	n
O=C(c1cc(-c2ccccn2)nc2c(Cl)cccc12)N1CCN(S(=O)(=O)c2ccccc2)CC1	3978	n	n	n	n	2813
CC1=CCC2C(=O)N(c3ccc(C(=O)N4CCCCCC4)cc3)C(=O)C2C1 (stereo unspecified)	x	x	n	n	n	n
N#CCCN(Cc1ccccc1)C(=S)Nc1ccccc1	n	n	n	n	n	n
CCOC(=O)c1c(NC(=O)CC2SC(N)=NC2=O)sc2c1CCCC2 (stereo unspecified)	x	x	n	n	n	n
CCn1c(C)cc(/C=C2\NC(=O)N(CC(=O)Nc3ccc(F)cc3)C2=O)c1C	n	2342	n	n	n	n
Cn1cc(/C=N/n2cnc3sc4c(c3c2=O)CCCC4)c2ccccc21	x	x	n	n	n	1972
CN(C)c1ccc(NC(=O)COC(=O)Cn2nnc3ccccc32)cc1	n	n	n	n	n	n
O=C(OCc1ccccc1)C1CCCN1C(=O)c1ccccc1[N+](=O)[O-] (stereo unspecified)	x	x	n	n	n	n
Cc1ccc(-n2c(=S)[nH]c3sc4c(c3c2=O)CCC4)cc1	2074	n	n	n	n	n
COc1cc(C#N)c(NC(=S)N2CCOCC2)cc1OC	n	n	n	n	n	2021
Cc1nc(N2CCN(S(=O)(=O)c3ccccc3C#N)CC2)c2c(-c3cccs3)csc2n1	2725	n	n	n	n	n
C=CCn1c(=NC(=O)c2cc(-c3cccs3)nc3ccccc23)sc2cc(S(N)(=O)=O)ccc21	2319	n	n	n	n	n
C=CCn1c(Cc2cccs2)nnc1SCC(=O)c1ccc(F)cc1	x	x	n	n	21.4	n
O=C(O)CCNC(=O)c1ccc(NC(=O)Cc2ccc(Cl)cc2)cc1	n	n	n	n	n	n
CCCCn1c(-c2cc(Cl)ccc2OC)n[nH]c1=S	x	x	22	n	n	n
COCCNC(=O)c1cnn2c(C(F)(F)F)cc(-c3ccc(C)cc3)nc12	n	n	n	n	n	n
O=c1/c(=C/c2ccc(O)c([N+](=O)[O-])c2)sc2nc3ccccc3n12	n	n	n	n	n	n
CCOc1ccc2cc(C#N)c(SCC(=O)NC(C)CC)nc2c1 (stereo unspecified)	x	x	n	n	32.3	n
Cc1nnc(SC(C)C(=O)Nc2ccc(Cl)cn2)n1Cc1ccccc1 (stereo unspecified)	n	n	n	n	n	n
Cc1cc([N+](=O)[O-])ccc1N=Nc1c(N)[nH]n(-c2ccccc2)c1=O	n	2323	n	n	n	n
